# Screening data (PubChem)
# Most compounds without a hit are left out; they make up all but 3.5% or so of the library.
# TEAD-YAP inh – TEAD-YAP interaction inhibition. HEK-TIYL cells, TEAD-Gal4/YAP UAS-luciferase luminescence. inhibition, % at 9.12 µM. 640,000 tested, 1.4% active. AID 1259422; in the data active means inhibition above about 32%;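 further: 0% = median of test compound wells and 100% = reference inhibitor wells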
# MITF inh – inhibitors of human MITF. O75030. AlphaScreen MITF homodimerization, bead proximity signal. inhibition, % at 2.6 µM. 650,000 tested, 0.91% active. AID 1259374; in the data active means inhibition above about 50%;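 further: 0% = vehicle wells with protein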
# GPR151 ag – activators of human GPR151 | PathHunter beta-arrestin GPR151 cells, luminescence | activation, % at 11.2 µM | 650,000 tested, 1% active | AID 1508602; in the data active means activation above about 4.9%;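 further: 0% = median of compound wells and 100% = cells with positive control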
# Target sequence (Q8TDV0 whole entry, looked up): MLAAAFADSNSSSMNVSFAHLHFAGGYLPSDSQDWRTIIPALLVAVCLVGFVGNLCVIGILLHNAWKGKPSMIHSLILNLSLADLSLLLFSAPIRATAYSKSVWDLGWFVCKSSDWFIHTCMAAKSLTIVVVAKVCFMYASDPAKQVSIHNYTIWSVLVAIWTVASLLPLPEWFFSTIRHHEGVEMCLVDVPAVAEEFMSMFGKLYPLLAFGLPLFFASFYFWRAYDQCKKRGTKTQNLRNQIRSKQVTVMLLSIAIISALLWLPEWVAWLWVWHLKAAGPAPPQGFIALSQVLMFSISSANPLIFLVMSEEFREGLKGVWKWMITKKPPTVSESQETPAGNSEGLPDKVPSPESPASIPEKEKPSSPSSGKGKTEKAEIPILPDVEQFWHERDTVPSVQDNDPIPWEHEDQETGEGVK
# FBW7 act – human FBW7 E3 ligase activation, primary screen; AlphaScreen FBW7–phospho-cyclin E peptide binding, activator screen; normalized activity (activation), % at 26.1 µM; 650,000 tested, 0.13% active; in the data active means normalized activity above about 1.9%;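 further: purified mutant Fbw7 with reduced substrate affinity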
# GPR151 conf act – human GPR151 activation, confirmation screen. shares compounds with GPR151 ag. GPR151 PathHunter beta-arrestin cells, luminescence, 90 min; % of EA-reagent control over plate median. activation, % at 11.2 µM. 6,700 tested, under 10 active. AID 1508609;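 active means mean percent activation across replicates above the confirmation screen cutoff of 4.91%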
# GPR119 ag – activates human GPR119 in a GPR151 counter-screen. GPR119 PathHunter beta-arrestin cells, luminescence, 90 min; 0 = compound-well median, 100 = enzyme-acceptor control. 6,700 tested, 0.3% active. shares compounds with GPR151 ag. activation, % at 11.2 µM;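 active means mean percent activation in the counterscreen above 29.09%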;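 further: counterscreen on off-target GPR119 to flag nonselective hits from the GPR151 activator screen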
# The depositor's hits bear a star; / = not tested or not shown; ! = not confirmed by another sample.
SMILES,TEAD-YAP inh,MITF inh,GPR151 ag,FBW7 act,GPR151 conf act,GPR119 ag
O=c1c2cc(Cl)cc(Cl)c2nc(CN2CCOCC2)n1-c1ccccc1F,5.9,7.1,16.8*,0.0,0.4,-3.4
COc1cccc(CN2CCN(C)CC2)c1OC,3.7,11.8,2.5,0.3,/,/
CCOC(=O)C1=C(C)OC(N)=C(C#N)C12C(=O)N(CC(N)=O)c1ccccc12 (configuration not stated),-1.6,-27.0,0.4,-0.1,/,/
CCN(CC)C(C)C(=O)c1ccccc1 (configuration not stated),-2.6,-6.0,-0.1,0.0,/,/
CCOC(=O)C1=C(C)OC(N)=C(C(=O)OCC)C12C(=O)N(CC(N)=O)c1ccccc12 (configuration not stated),10.9,2.2,9.6*,0.0,0.1,-5.1
CCOc1ccc(C2SCC(=O)Nc3c2c(=O)[nH]n3C(CC)CC)cc1 (configuration not stated),0.2,7.6,7.1*,0.2,-0.3,-15.0
O=C(O)c1c2c(nc3ccccc13)CCNC2,-9.4,-2.4,6.9*,0.0,1.2,7.8
COc1cc(N2CCOCC2)ccc1C=C1C(=O)NC(=O)NC1=O,4.2,4.6,8.0*,-0.7,0.0,-3.6
COc1ccc(C2(CN)CCCC2)cc1,0.9,0.0,0.1,0.1,/,/
C=CCOC(=O)C1C2NC(=S)N(c3cccc(Cl)c3)C1(C)Oc1ccccc12 (configuration not stated),-6.7,-3.9,10.0*,-0.3,-0.1,2.3
C[C@]12CCC(=O)C=C1CC[C@@H]1[C@@H]2CC[C@]2(C)C(=O)CC[C@@H]12,-5.7,2.5,-0.9,0.7,/,/
OCC1OC(Oc2ccc(Br)cc2)C(O)C(O)C1O (configuration not stated),-4.8,-1.4,-0.2,-0.1,/,/
CCC(COC(=O)NC)NC(=O)Oc1ccccc1 (configuration not stated),-0.6,-0.9,5.8*,0.1,0.2,0.9
Fc1ccc(CCNCc2c[nH]c3ccccc23)cc1,-6.4,15.8,0.9,-0.1,/,/
Cc1sc2c(c1C)C(c1ccc(Cl)cc1)=NCC(=O)N2CC(=O)N1CCOCC1,11.4,6.2,-1.3,0.1,/,/
CCN1CCN(Cc2ccc([N+](=O)[O-])cc2)CC1,9.7,-4.9,10.1*,0.0,-0.6,11.7
CC1(C)C(c2ccccn2)=[N+]([O-])C(c2cccnc2)N1O (configuration not stated),4.9,24.0,-0.5,0.3,/,/
COc1ccc(C(CN(C)C)C2(O)CCCCC2)cc1 (configuration not stated),4.0,3.6,8.7*!,-0.1,0.4,4.8
CN1CCN(Cc2cccc(OC3CCCC3)c2)CC1CCO (configuration not stated),9.0,10.9,-1.5,0.3,/,/
C[C@]12CC[C@H](O)C[C@H]1CC[C@@H]1[C@@H]2C[C@@H](O)[C@]2(C)[C@@H](C3=CC(=O)OC3)CC[C@]12O,98.1*,-9.4,5.7*!,-0.3,-0.1,108.8*
CN(C)S(=O)(=O)c1ccc(N2CCNCC2)cc1,-9.2,2.4,0.9,0.0,/,/
CCOC(=O)C1=C(N)Oc2cc(C)n(C)c(=O)c2C12C(=O)N(C)c1ccccc12 (configuration not stated),-5.7,-4.6,0.8,0.1,/,/
COc1ccc(O)c(CN2CCN(Cc3ccccc3)CC2)c1,4.1,-1.4,-0.8,-0.1,/,/
O=c1cccc2n1CC1CC2CN(C(=S)Nc2ccccc2)C1 (configuration not stated),9.8,4.4,-1.7,0.7,/,/
CC(C)C(=O)Nc1ccc(S(=O)(=O)N2CC3CC(C2)c2cccc(=O)n2C3)cc1 (configuration not stated),2.5,8.4,13.1*,0.0,-0.2,9.3
CCN(CC)C(=O)c1ccc(NC(=O)c2cccc(Br)c2)cc1,-22.6,12.0,-3.2,0.1,/,/
